Screens as filed in PubChem BioAssay.
PPC-1+TRAIL kill – PPC-1 cancer cell killing with TRAIL present; PPC-1 cells + TRAIL, ATPLite viability luminescence; cell killing (% activity), % at 4 µM or 5 µM; 220,000 tested, 0.41% active; AID 1443;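 active = cell killing above 50% in the first pass at 4 µM, then a duplicate retest at 5 µM averaging 50% or more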
KKLEB cytotox – CF airway cell cytotoxicity counter-screen. 360,000 tested, 0.36% active. activity change (cytotoxicity), % at 5 µM. KKLEB CF airway cells viability, ATPlite luminescence, overnight; active compounds read low; cells stimulated with P. aeruginosa culture filtrate;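 active = corrected activity change at or below -50% at 5 µM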
Peg3 prom inh – inhibitors of Peg3 promoter | inhibition, % at 20 µM | 360,000 tested, 1.7% active | HeLa PEG-Prom luciferase reporter, luminescence, overnight;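 active = inhibition of at least 50% at 20 µM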
C8 TRAIL sens – sensitizes caspase-8 expressing cells to TRAIL | inhibition (viability loss, TRAIL sensitization), % at 10 µM | AID 624354 | 360,000 tested, 1% active | NB7+C8 cells + TRAIL, ATPlite viability luminescence;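 active = compounds causing at least 50% loss of cell viability in the single-dose screen, relative to plate controls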
HIF-2a inh – HIF-2a inhibition | 786-0 RCC cells HIF-2a reporter, luciferase luminescence, overnight | inhibition, % at 18.8 µM | 360,000 tested, 0.72% active | AID 624352;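 active = inhibition of the luminescence signal of 40% or more relative to plate controls, in a single-dose primary screen at 18.75 µM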
CF NFkB inh – cystic fibrosis NF-kB activation inhibition | 360,000 tested, 0.86% active | inhibition, % at 5 µM | KKLEB NF-kB-GFP reporter, PAF-induced, GFP fluorescence overnight;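 active = at least 50% inhibition at 5 µM, scaled per plate between neutral and stimulator controls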;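 note: PAF is a Pseudomonas aeruginosa culture filtrate used as stimulus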
PPC1 cytotox – kills PPC-1 cells | 1,200 tested, 50% active | AID 1447 | cytotoxicity, % at 5 µM | PPC-1 viability, ATPlite luminescence, overnight | shares compounds with PPC-1+TRAIL kill;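 active = reconfirmed compounds whose average cytotoxicity reaches 50% or more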
Each line names hits and unclear results; the compound was inactive in the other large screens (follow-up assays come after a bar, where shown). Only some compounds are listed: those with a hit (about 3.1% of all), similar ones and a draw of the others.

O=C(NCCc1cccs1)c1ccc(Cl)cc1	none
CCCSc1nc(N)nc2c1ncn2C1OC(CO)C(O)C1O (configuration not stated)	none (no result: PPC-1+TRAIL kill)
O=c1cc(-c2ccccc2)oc2ccc(Br)cc12	none (no result: PPC-1+TRAIL kill)
CCOc1cc2[nH]c(=S)n(CCC(=O)NC3CCCCC3)c(=O)c2cc1OCC	none (no result: PPC-1+TRAIL kill)
Cc1c(NC(=S)NC(=O)c2cccc(Br)c2)c(=O)n(-c2ccccc2)n1C	none (no result: PPC-1+TRAIL kill)
CCC(=O)NC(c1cccs1)c1ccc2cccnc2c1O (configuration not stated)	none | PPC1 cytotox inactive
CC(C)(C)NC(=O)C(CCc1ccccc1)n1c(=O)c(-c2cc3ccccc3[nH]2)nc2ccccc21 (configuration not stated)	none (no result: PPC-1+TRAIL kill, KKLEB cytotox, Peg3 prom inh, CF NFkB inh)
COc1ccc(-c2cc(=O)c3cc(OC)ccc3[nH]2)cc1	PPC-1+TRAIL kill 65.4, C8 TRAIL sens 72.6 | PPC1 cytotox 62.4
CC(=O)Nc1ccc(S(=O)(=O)N2CCC(NC(=O)C(Cc3ccccc3F)NC(C)=O)CC2)cc1 (configuration not stated)	none (no result: PPC-1+TRAIL kill)
Cc1c(C(=O)N/N=C/c2cccc(O)c2)nnn1-c1nonc1N	none (no result: PPC-1+TRAIL kill)
Cc1ccc(-c2cc(=O)c3cc(Cl)ccc3[nH]2)cc1	PPC-1+TRAIL kill 64.7 (no result: KKLEB cytotox, Peg3 prom inh, C8 TRAIL sens, HIF-2a inh, CF NFkB inh) | PPC1 cytotox 60.3
c1csc(-c2nc3ccccc3[nH]2)c1	none
CCCCNC(=S)N(CCO)Cc1cc2cc3c(cc2[nH]c1=O)OCCO3	none (no result: PPC-1+TRAIL kill)
CC(C)Cc1ccc(-c2cc3nc(NCCc4ccc(S(N)(=O)=O)cc4)ccn3n2)cc1	none (no result: PPC-1+TRAIL kill)
Cc1csc(N/N=C/c2ccccn2)n1	C8 TRAIL sens 73 | PPC1 cytotox inactive
O=S(=O)(Nc1cccc(S(=O)(=O)N2CCCCCC2)c1)c1ccc(F)cc1F	none (no result: PPC-1+TRAIL kill)
COc1cccc(N2CCN(c3ncnc4c3[nH]c3ccc(F)cc34)CC2C)c1 (configuration not stated)	PPC-1+TRAIL kill 63.2, Peg3 prom inh 114.0, C8 TRAIL sens 95.3, CF NFkB inh 87.7 | PPC1 cytotox 62.7
O=C1C=C(NCc2ccccc2)c2ccccc2C1=O	none
CC(C)N1C(=O)C(Cc2nc3ccccc3c(=O)n2-c2ccccc2)c2ccccc21 (configuration not stated)	none
COC(=O)Cn1cnc2c(Cl)nc(F)nc21	none (no result: PPC-1+TRAIL kill)
Cc1cccc(-n2ncc3c(N(CCO)CCO)ncnc32)c1	none
Cc1cc(N=Nc2ccc(C)c(N=Nc3cc(C)c(N)cc3N)c2)c(N)cc1N	PPC-1+TRAIL kill 64, C8 TRAIL sens 51 | PPC1 cytotox 63
O=C(Nc1ccc2c(c1)OCCO2)c1cncc(Br)c1	none | PPC1 cytotox inactive
O=C(Nc1ccc2c(c1)OCO2)c1cncc(Br)c1	none
O=C(Nc1ccccc1)Nc1cc(OCC(F)(F)F)cc(OCC(F)(F)F)c1	KKLEB cytotox -50.7 | PPC1 cytotox inactive
CCC(=O)OCC(=O)N=c1sccn1Cc1ccc(C)cc1	none (no result: PPC-1+TRAIL kill)
COC(=O)c1sccc1NC(=O)c1ccc2c(c1)OCO2	none | PPC1 cytotox inactive
CCCCCCCn1c2c(c(=N)c3ccccc31)CCC2	C8 TRAIL sens 60.5 | PPC1 cytotox inactive
O=C(N/N=C/c1cccs1)c1cncc(Br)c1	none
Nc1[nH]n(-c2ccccc2)c(=O)c1N=Nc1ccc2c(c1)OCCO2	C8 TRAIL sens 55 | PPC1 cytotox inactive
COc1ccc(C(C)=O)cc1CSc1nnc(-c2ccncc2)n1C	none
CCOC(=O)c1cnn(-c2ncnc3c2oc2ccccc23)c1N	none | PPC1 cytotox inactive
CC(C)CN1C(=O)CSCC1(C)C(=O)NC(C)C (configuration not stated)	none (no result: PPC-1+TRAIL kill, KKLEB cytotox, Peg3 prom inh, CF NFkB inh)
O=C(Nc1nc2c(s1)CN(Cc1ccccc1)CC2)C1CCC1	none
COCOCCn1cc(CN2CCS(=O)(=O)N(Cc3ccc(-c4cccc(CO)c4)cc3)C(C)C2=O)nn1 (configuration not stated)	none (no result: PPC-1+TRAIL kill)
COc1cccc(NC(=O)Nc2ccc3c(c2)nc(C)n3C)c1	PPC-1+TRAIL kill 74.8, C8 TRAIL sens 81.8 | PPC1 cytotox 71.6
Cc1ccc(Cl)cc1N1CCN(C(=O)Cc2csc(Nc3nc(=S)[nH]c4ccccc34)n2)CC1	none
O=C(c1ncc[nH]1)c1ccccc1C(=O)N1CCOCC1	none | PPC1 cytotox inactive
COc1ccc(-c2nc3n(c2C)CCC3)cc1	none
NC(=O)C1CCN(C(=O)c2ccc(NS(=O)(=O)/C=C/c3ccccc3)cc2)CC1	none (no result: PPC-1+TRAIL kill)
O=C(CCl)N=c1sccn1Cc1cccc2ccccc12	PPC-1+TRAIL kill 97, KKLEB cytotox -98, C8 TRAIL sens 95, CF NFkB inh 91 | PPC1 cytotox 98
CCOC(=O)c1c(C)nc(C)c(C(=O)OCC)c1-c1ccccc1	none (no result: PPC-1+TRAIL kill)
Cc1cc(Br)ccc1NC(=O)CNC(=O)CSc1ncccn1	none (no result: PPC-1+TRAIL kill)
CCCCc1nc(C(N)=O)c2[nH]c(=O)n(-c3ccc(OCC)cc3)c2n1	none (no result: PPC-1+TRAIL kill)
O=C(Nc1ccccc1)c1cc(C2COCCN2C(=O)CCCc2ccccc2)on1 (configuration not stated)	none (no result: PPC-1+TRAIL kill)
Cc1ccn2cc(-c3ccc(Br)cc3)nc2c1	PPC-1+TRAIL kill 82, C8 TRAIL sens 86 | PPC1 cytotox 83
CC1C(=O)NN=C1C(=O)N/N=C\C(Br)=C\c1ccccc1 (configuration not stated)	PPC-1+TRAIL kill 78.4, C8 TRAIL sens 73.9 | PPC1 cytotox 79.0
CCOC(CNC(=O)C(=O)Nc1cc2c3c(c1)CCC(=O)N3CCC2)OCC	none (no result: PPC-1+TRAIL kill)
CNc1nnc(SCC(=O)c2c(N)n(C3CC3)c(=O)[nH]c2=O)s1	none (no result: PPC-1+TRAIL kill)
Cc1ccccc1NC(=O)c1ccc2c(c1)OCCO2	none | PPC1 cytotox inactive
CCOC(=O)[C@@H]1[C@H]2COc3ccccc3[C@H]2N2C(=O)N(c3ccc(C(F)(F)F)cc3)C(=O)[C@]12C	none (no result: PPC-1+TRAIL kill)
O=S1(=O)C[C@H](N2CCOCC2)[C@@H](COCc2ccccc2)N1	none (no result: PPC-1+TRAIL kill)
O=C(Nc1ccc(F)cc1)c1nn(-c2ccccc2)c(=O)cc1Cl	Peg3 prom inh 99.4 | PPC1 cytotox inactive
Cc1cccc(NS(=O)(=O)c2cc(C(=O)N3CCc4ccccc4C3)ccc2Cl)c1C	none | PPC1 cytotox inactive
COc1ccc(-c2cc(=O)c3cc(OC)ccc3o2)cc1	PPC-1+TRAIL kill 66.2, KKLEB cytotox -51.1, C8 TRAIL sens 65.6 | PPC1 cytotox 68.2
Cc1ccc2[nH]c(-c3ccccc3)cc(=O)c2c1	PPC-1+TRAIL kill 69.0, C8 TRAIL sens 52.5 | PPC1 cytotox 67.7
O=C(CSc1nnc(-c2ccccc2Cl)o1)Nc1ccccn1	PPC-1+TRAIL kill 63, C8 TRAIL sens 52 | PPC1 cytotox 65
COc1ccc(-c2nc3ccccc3[nH]2)cc1	PPC-1+TRAIL kill 78, C8 TRAIL sens 79 | PPC1 cytotox 77
OC(c1ccc(F)cc1)(C1CCCCC1)C(CN1CCOCC1)c1ccccc1 (configuration not stated)	none (no result: PPC-1+TRAIL kill)
